Laboratory results as given in PubChem BioAssay (Tox21).
Results filed as inconclusive are left out. The source made the active and inactive calls. Unless noted, calls follow the shape of the dose curve; as a rule, active = well fitted curve in the direction sought with a large enough effect in the repeat runs; inconclusive = weak or mixed curves; inactive = no such curve, though single readings can be large; an effect the other way counts as inactive or inconclusive.

Experiments:
[1] = target: Peroxisome proliferator-activated receptor delta (Homo sapiens) (UniProt Q03181); assay: qHTS assay to identify small molecule agonists of the peroxisome proliferator-activated receptor delta (PPARd) signaling pathway (AID 743212; calls by dose curve; also: potency is read from the fitted curve at half-maximal effect)
Procedure, shortened: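 A PPARd-bla HEK293H line with beta-lactamase under an Upstream Activator Sequence is treated with compounds at 37 C. Substrate loading for 2 h at room temperature precedes the fluorescence measurement.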

[2] = qHTS assay to identify small molecule antagonists of the peroxisome proliferator-activated receptor delta (PPARd) signaling pathway - cell viability counter screen (AID 743213); also: nearly all actives have a fitted effect of over 50% in size; also: potency is read from the fitted curve at half-maximal effect
Procedure, shortened: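 Viability counter-screen, qHTS format: PPARd-bla HEK293H, L165041 300 nM final, 17 h compound exposure at 37 C, CellTiter-Glo luminescence after 30 min RT.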

[3] = qHTS assay to identify small molecule agonists of the farnesoid-X-receptor (FXR) signaling pathway - cell viability counter screen (AID 743218); also: nearly all actives have a fitted effect of over 45% in size; also: potency is read from the fitted curve at half-maximal effect
Procedure, shortened: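 Parallel cytotoxicity test: compound-treated (16 h, 37 C) HEK 293T FXR-bla reporter cells were lysed with CellTiter-Glo and luminescence recorded.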

[4] = target: Bile acid receptor (Homo sapiens) (UniProt Q96RI1); assay: qHTS assay to identify small molecule agonists of the farnesoid-X-receptor (FXR) signaling pathway (AID 743220; active = well fitted activation curve with a large enough effect in the signal ratio in the repeat runs, not every such curve was filed as active; the % refers to the signal ratio)
Procedure, shortened: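 Beta-lactamase reporter under UAS control in GeneBLAzer FXR HEK 293T cells (5000/well) measured with LiveBLAzer FRET substrate after 2 h at room temperature. Compound exposure lasted 16 h at 37C.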

[5] = qHTS assay to identify small molecule antagonists of the farnesoid-X-receptor (FXR) signaling pathway - cell viability counter screen (AID 743221; active = well fitted cell-killing curve with a large enough effect in the repeat runs, not every such curve was filed as active; also: nearly all actives have a fitted effect of over 50% in size; also: potency is read from the fitted curve at half-maximal effect)
Procedure, shortened: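 Quantitative HTS of the Tox21 10K library run in parallel with the beta-lactamase reporter read. HEK 293T cells carrying a UAS-driven bla reporter got compound and 50 uM CDCA (final) for 16 h; ATP-based luminescence followed.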

[6] = qHTS assay to identify small molecule antagonists of the vitamin D receptor (VDR) signaling pathway - cell viability counter screen (AID 743225); also: nearly all actives have a fitted effect of over 50% in size; also: potency is read from the fitted curve at half-maximal effect
Procedure, shortened: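 Cells (VDR-UAS-bla HEK 293T) are plated, rested 4 h at 37C, dosed with compound and 3 nM final 1-alpha,25-dihydroxy vitamin D3, and incubated 16 h. Viability is taken from CellTiter-Glo luminescence in the reporter wells.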

[7] = qHTS assay to identify small molecule agonists of the NFkB signaling pathway (AID 1159509; active = well fitted curve in the direction sought with a large enough effect in the signal ratio in the repeat runs, not every such curve was filed as active; the % refers to the signal ratio; also: series mostly up to about 61 µM)
Procedure, shortened: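 ME-180 NFkB-bla, 2,000 cells/well, overnight plating; cpd pinned in DMSO, 5 h 37 C; B/G FRET substrate 1.5 h RT; ex 405, em 460/530 nm.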

[8] = qHTS assay to identify small molecule agonists of the NFkB signaling pathway - cell viability counter screen (AID 1159515; calls by dose curve; also: series mostly up to about 61 µM; nearly all actives have a fitted effect of over 55% in size)
Procedure, shortened: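 Using the same wells as the NFkB reporter read, ME-180 NFkB-bla cells given compounds for 5 hr were assessed for viability via CellTiter-Glo, with luminescence taken after a 30 min room-temperature incubation.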

[9] = qHTS assay to identify small molecule agonists of the endoplasmic reticulum stress response signaling pathway - cell viability counter screen (AID 1159517; calls by dose curve; also: nearly all actives have a fitted effect of over 50% in size; also: potency is read from the fitted curve at half-maximal effect)
Procedure, shortened: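 CellTiter-Glo was added to wells already read for beta-lactamase FRET, and luminescence was recorded 30 min later. Cells: ESRE-bla HeLa, 1,500 per well, compound exposure 5 hr at 37 C.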

[10] = qHTS assay to identify small molecule antagonists of the retinoid-related orphan receptor gamma (ROR-gamma) signaling pathway - cell viability counter screen (AID 1159520); also: nearly all actives have a fitted effect of over 50% in size; also: potency is read from the fitted curve at half-maximal effect
Procedure, shortened: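 Tet-on ROR gamma CHO cells (1,000/well) were plated 4 hr, given compounds in DMSO for 2 hr at 37 C, then induced with 1 uM final doxycycline for 16 hr. Viability was read as ATP by CellTiter-Glo luminescence after 30 min.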

[11] = target: Nuclear receptor ROR-gamma (Homo sapiens) (UniProt P51449); assay: qHTS assay to identify small molecule antagonists of the retinoid-related orphan receptor gamma (ROR-gamma) signaling pathway (AID 1159521; also: nearly all actives have a fitted effect of over 50% in size; also: potency is read from the fitted curve at half-maximal effect)
Procedure, shortened: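 RORγ antagonism is scored from reduced reporter luminescence in Tet-on CHO cells. Induction used 1 uM final doxycycline hyclate for 16 h at 37 C, following a 2 h compound exposure.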

[12] = qHTS assay to identify small molecule agonists of the AP-1 signaling pathway - cell viability counter screen (AID 1159525; calls by dose curve; also: nearly all actives have a fitted effect of over 55% in size; also: potency is read from the fitted curve at half-maximal effect)
Procedure, shortened: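 ME-180 AP-1-bla, 2500 cells/well, Opti-MEM + 0.5% dialyzed FBS; overnight 37 °C; cpd 15-pt titration, 5 h 37 °C; CellTiter-Glo 30 min RT; luminescence read; normalised to TOAB and DMSO controls.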

[13] = qHTS assay to identify small molecule agonists of the peroxisome proliferator-activated receptor delta (PPARd) signaling pathway - cell viability counter screen (AID 743211); also: nearly all actives have a fitted effect of over 55% in size; also: potency is read from the fitted curve at half-maximal effect
Procedure, shortened: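 Viability of GeneBLAzer PPARd UAS-bla HEK293H cells was assessed after 17 h compound incubation at 37C, using CellTiter-Glo reagent added after the reporter read and luminescence recorded 30 min later.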

[14] = target: Peroxisome proliferator-activated receptor delta (Homo sapiens) (UniProt Q03181); assay: qHTS assay to identify small molecule antagonists of the peroxisome proliferator-activated receptor delta (PPARd) signaling pathway (AID 743215; active = well fitted inhibition curve with a large enough effect in the signal ratio in the repeat runs, not every such curve was filed as active; the % refers to the signal ratio;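 also: cells stimulated with agonist L165041 at 300 nM final during compound exposure; series mostly up to about 62 µM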)
Procedure, shortened: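 HEK293H UAS-bla, PPARd; agonist L165041 300 nM final with cpd in DMSO; 37 C 17 h; FRET substrate, RT 2 h; fluorescence intensity.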

[15] = target: Bile acid receptor (Homo sapiens) (UniProt Q96RI1); assay: qHTS assay to identify small molecule antagonists of the farnesoid-X-receptor (FXR) signaling pathway (AID 743217; active = well fitted inhibition curve with a large enough effect in the signal ratio in the repeat runs, not every such curve was filed as active; the % refers to the signal ratio; also: potency is read from the fitted curve at half-maximal effect)
Procedure, shortened: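 GeneBLAzer FXR-UAS-bla HEK 293T, CDCA-stimulated (50 uM final). Compound treatment 16 h, 37 °C. Detection: beta-lactamase cleavage of B/G FRET substrate, fluorescence.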

[16] = qHTS assay to identify small molecule agonists of the vitamin D receptor (VDR) signaling pathway - cell viability counter screen (AID 743224); also: nearly all actives have a fitted effect of over 50% in size; also: potency is read from the fitted curve at half-maximal effect
Procedure, shortened: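 Plated VDR-bla cells (4 h, 37C) received compound, incubated 16 h, then LiveBLAzer substrate 2 h RT; CellTiter-Glo added afterwards, luminescence read at 30 min.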

[17] = target: Vitamin D3 receptor (Homo sapiens) (UniProt P11473); assay: qHTS assay to identify small molecule agonists of the vitamin D receptor (VDR) signaling pathway (AID 743222; calls by dose curve)
Procedure, shortened: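 In VDR-bla cells, compound-induced beta-lactamase expression is quantified by FRET substrate fluorescence. Treatment lasts 16 h at 37C; substrate develops 2 h at room temperature.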

[18] = target: Vitamin D3 receptor (Homo sapiens) (UniProt P11473); assay: qHTS assay to identify small molecule antagonists of the vitamin D receptor (VDR) signaling pathway (AID 743223; active = well fitted inhibition curve with a large enough effect in the signal ratio in the repeat runs, not every such curve was filed as active; the % refers to the signal ratio)
Procedure, shortened: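 Fluorescence from LiveBLAzer B/G FRET substrate, read after 2 h at room temperature, reflects beta-lactamase reporter activity in VDR-bla cells treated 16 h at 37C with compounds and agonist 1alpha,25-dihydroxyvitamin D3 (3 nM final).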

[19] = qHTS assay to identify small molecule agonists of the AP-1 signaling pathway (AID 1159526; calls by dose curve)

Measured: Potency

Sequence of Bile acid receptor (Homo sapiens) (Q96RI1 whole entry, looked up): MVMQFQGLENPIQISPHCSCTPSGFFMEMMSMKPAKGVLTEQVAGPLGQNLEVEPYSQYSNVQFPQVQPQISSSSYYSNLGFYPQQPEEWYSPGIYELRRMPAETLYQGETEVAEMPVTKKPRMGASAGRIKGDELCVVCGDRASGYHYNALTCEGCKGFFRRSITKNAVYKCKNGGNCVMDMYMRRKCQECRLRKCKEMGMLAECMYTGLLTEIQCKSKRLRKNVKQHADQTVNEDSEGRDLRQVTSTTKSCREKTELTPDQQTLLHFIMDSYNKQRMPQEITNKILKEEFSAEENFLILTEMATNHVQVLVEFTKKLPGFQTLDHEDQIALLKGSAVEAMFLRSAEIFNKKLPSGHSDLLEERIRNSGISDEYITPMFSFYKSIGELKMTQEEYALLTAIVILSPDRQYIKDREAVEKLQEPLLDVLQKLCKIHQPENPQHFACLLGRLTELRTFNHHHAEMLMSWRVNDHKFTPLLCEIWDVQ
Sequence of Peroxisome proliferator-activated receptor delta (Homo sapiens) (Q03181 whole entry, looked up): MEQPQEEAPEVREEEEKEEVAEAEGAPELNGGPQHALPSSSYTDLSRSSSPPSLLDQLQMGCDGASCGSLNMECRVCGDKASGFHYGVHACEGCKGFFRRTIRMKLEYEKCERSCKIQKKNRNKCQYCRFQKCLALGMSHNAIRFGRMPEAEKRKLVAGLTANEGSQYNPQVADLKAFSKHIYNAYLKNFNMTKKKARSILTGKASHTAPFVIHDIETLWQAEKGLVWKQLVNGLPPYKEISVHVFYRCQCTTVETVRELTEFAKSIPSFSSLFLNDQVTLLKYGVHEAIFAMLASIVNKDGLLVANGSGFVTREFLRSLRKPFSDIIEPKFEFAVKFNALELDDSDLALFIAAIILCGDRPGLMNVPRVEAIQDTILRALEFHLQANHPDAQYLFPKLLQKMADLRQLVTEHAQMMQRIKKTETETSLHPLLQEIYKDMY
Sequence of Vitamin D3 receptor (Homo sapiens) (P11473 whole entry, looked up): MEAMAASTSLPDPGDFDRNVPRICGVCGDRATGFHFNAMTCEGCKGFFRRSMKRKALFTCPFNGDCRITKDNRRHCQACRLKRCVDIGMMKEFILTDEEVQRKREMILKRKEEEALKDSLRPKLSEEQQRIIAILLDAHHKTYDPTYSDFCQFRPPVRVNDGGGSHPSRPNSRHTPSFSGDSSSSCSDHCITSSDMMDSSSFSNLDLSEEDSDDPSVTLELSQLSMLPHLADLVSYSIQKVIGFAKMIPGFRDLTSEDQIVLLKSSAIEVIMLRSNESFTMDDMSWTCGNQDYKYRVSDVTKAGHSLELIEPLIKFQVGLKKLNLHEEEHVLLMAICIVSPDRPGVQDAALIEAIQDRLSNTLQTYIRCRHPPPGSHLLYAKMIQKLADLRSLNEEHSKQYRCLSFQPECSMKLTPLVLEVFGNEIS

C[C@@]12CCC[C@H]1[C@@H]1CC[C@H]3C[C@@H](O)CC[C@]3(C)[C@H]1CC2
active: [11] 13.3 µM
not listed: [13] | [14] | [15] | [16] | [17] | [18] | [19]
inactive: all other assays above

CC(=O)[C@H]1[C@H](C#N)C[C@H]2[C@@H]3CC=C4C[C@@H](O)CC[C@]4(C)[C@H]3CC[C@@]21C
not listed: [2] | [4] | [17] | [18] | [19]
inactive: all other assays above

OC[C@H]1O[C@@H](n2cnc3c(=S)nc[nH]c32)[C@H](O)[C@@H]1O
active: [5] 16.8 µM | [16] 7.5 µM | [6] 8.49 µM
not listed: [2] | [3] | [11] | [13] | [14] | [15]
inactive: all other assays above

CCOc1ccccc1O[C@H](c1ccccc1)[C@H]1CNCCO1
not listed: [2] | [11] | [15] | [17] | [18] | [19]
inactive: all other assays above

CCN(CC)CCNC(=O)COc1ccc(OC)cc1
not listed: [11] | [14]
inactive: all other assays above

CN1C(C(=O)Nc2ccccn2)=C(O)c2sccc2S1(=O)=O
not listed: [4] | [6] | [14] | [15] | [16] | [17] | [18] | [19]
inactive: all other assays above

C[C@@H](O)[C@H]1C(=O)N2C(C(=O)O)=C([C@H]3CCCO3)S[C@H]12
not listed: [1] | [6] | [11] | [16] | [17] | [18] | [19]
inactive: all other assays above

CCCCCCCCCCCCCCN(CCO)CCO
active: [13] 43.6 µM | [2] 49 µM | [15] 49 µM | [3] 43.6 µM | [16] 24.5 µM | [6] 43.6 µM | [10] 61.1 µM | [12] 54.9 µM
inactive: [17] | [7] | [8] | [9]

C=C(C)C(=O)OCCOCCOC(=O)C(=C)C
not listed: [3] | [11] | [14] | [17]
inactive: all other assays above

c1cc(N(CC2CO2)CC2CO2)ccc1Cc1ccc(N(CC2CO2)CC2CO2)cc1 (stereo unspecified)
inactive: [13] | [2] | [3] | [5] | [6] | [7] | [8] | [9] | [12]
active: [10] 54.5 µM

CCC(C)COC(=O)CC(C)C (stereo unspecified)
active: [3] 24.5 µM
inactive: [2] | [14] | [17] | [18] | [16] | [7] | [8] | [9] | [10] | [19]

C/C=C/C=C/C=O
not listed: [2] | [4] | [11] | [14] | [15] | [18] | [19]
inactive: all other assays above

C=C1c2cccc(O)c2C(O)=C2C(=O)[C@]3(O)C(O)=C(C(N)=O)C(=O)[C@@H](N(C)C)[C@@H]3[C@@H](O)[C@H]12
not listed: [3] | [11] | [18]
inactive: all other assays above

CN(C(=O)CN(CCO)CC(=O)N(C)C(C)(C)Cc1ccccc1)C(C)(C)Cc1ccccc1
active: [10] 29.8 µM | [11] 26.6 µM
not listed: [3] | [6] | [12] | [13] | [14] | [17] | [19]
inactive: all other assays above

CC1=Nc2ccc3ccccc3c2C1(C)C
inactive: [13] | [3] | [16] | [6] | [7] | [8] | [9] | [10] | [12]

CCOC(=O)OC(C)OC(=O)[C@@H]1N2C(=O)[C@@H](NC(=O)[C@H](N)c3ccccc3)[C@H]2SC1(C)C (stereo partly specified)
not listed: [19]
inactive: all other assays above

COc1ccc(OC(=O)N(CC(=O)O)Cc2ccc(OCCc3nc(-c4ccccc4)oc3C)cc2)cc1
active: [1] 8.41 µM
not listed: [4] | [11] | [14] | [17]
inactive: all other assays above

CCCCN1CCCC1C(=O)Nc1c(C)cc(C)cc1C (stereo unspecified)
not listed: [1] | [2] | [4] | [11] | [14] | [15] | [16] | [19]
inactive: all other assays above

O=C1c2ccccc2C(=O)C1(O)O
active: [9] 49.2 µM | [10] 61.4 µM
not listed: [1] | [4] | [11] | [14] | [15] | [19]
inactive: all other assays above
